Screening results as filed in PubChem.
Shown are actives, neighbours in structure and some others; about 3.5% of the full set was active somewhere.
NS1 function inh = blocks influenza NS1 protein function; Potency, µM (titrated, usually from 46.1 µM), for inactives: top-dose activity, positive = more growth; 0.4% of 270,000 active; AID 2326; calls by dose curve; further: actives are rising curves; nearly all actives have a fitted effect of over 50% in size
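Compounds were scored for reversing the slow growth caused by influenza A NS1 in S. cerevisiae, measured by optical density at 600 nm. Assay medium contained 2% galactose at pH 6.0; NS1-free yeast of the same strain were the positive control.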
Tb PYK inh = inhibitors of Trypanosoma brucei pyruvate kinase; Q57TT1; TbPYK enzyme, Kinase-Glo Plus ATP luminescence, 45 min; Potency, µM (doses to about 76.8 µM), inactives show at the highest dose activity, negative = inhibition, hits mostly inhibitors; 0.12% of 410,000 active; further: on the % scale 0 is the no-effect control and ±100 the full control effect; nearly all actives have a fitted effect of over 50% in size
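In this concentration-response screen, enzyme-free wells defined baseline while DMSO plates tracked drift. Each reaction combined TbPYK, substrate, compound and 130 uM ADP for 45 min at room temperature. Kinase-Glo Plus luminescence gave the signal.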
Giardia FBPA inh = inhibitors of Giardia lamblia fructose-1,6-bisphosphate aldolase. A8B2U2. purified Giardia FBPA. Potency, µM (top dose mostly 59.6 µM), for inactives: at the top dose activity, negative = inhibition, actives largely listed as inhibitors. 0.71% of 290,000 active. AID 2451; further: on the % scale 0 is the no-effect control and ±100 the full control effect; nearly all actives have a fitted effect of over 55% in size
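Giardia FBPA (40 nM reagent) was preincubated 10 min at RT with compound (up to 57.5 uM final), then substrate plus GAPDH/TPI/NAD/arsenate coupling system with diaphorase/resazurin was added; resorufin fluorescence (525/598 nm) was read after 20 min.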
LmPK inhibitor = inhibitors of Leishmania mexicana pyruvate kinase; Potency, µM (series often up to 57.5 µM), for inactives: at the top dose activity change, negative = inhibition, usual class: inhibitors; purified LmPK, Kinase-Glo ATP luminescence, 1 h; 0.37% of 290,000 active; Q27686; further: on the % scale 0 is the no-effect control and ±100 the full control effect
Target sequence (Q27686 whole entry, looked up): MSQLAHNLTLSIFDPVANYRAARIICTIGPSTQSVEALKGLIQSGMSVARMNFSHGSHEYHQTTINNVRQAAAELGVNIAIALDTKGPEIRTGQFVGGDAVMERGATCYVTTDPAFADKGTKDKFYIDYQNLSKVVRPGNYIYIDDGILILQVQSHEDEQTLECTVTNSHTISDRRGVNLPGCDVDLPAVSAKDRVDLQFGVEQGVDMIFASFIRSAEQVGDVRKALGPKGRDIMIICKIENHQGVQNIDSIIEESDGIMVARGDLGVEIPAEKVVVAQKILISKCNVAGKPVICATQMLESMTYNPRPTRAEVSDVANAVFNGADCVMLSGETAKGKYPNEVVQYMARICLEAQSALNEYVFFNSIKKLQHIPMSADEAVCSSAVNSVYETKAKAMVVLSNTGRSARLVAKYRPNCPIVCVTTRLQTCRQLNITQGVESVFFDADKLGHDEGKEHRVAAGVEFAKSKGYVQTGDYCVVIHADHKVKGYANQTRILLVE
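ATP generated from ADP (0.1 mM) and PEP (0.5 mM) by 0.1 nM LmPK over 1 h at room temperature (pH 7.2 imidazole buffer) was detected by coupled luciferase luminescence. Values were normalized to uninhibited and no-enzyme wells.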
Sm TGR inh = blocks Schistosoma mansoni thioredoxin glutathione reductase | Potency, µM (series often up to 114 µM), without a hit: top-dose activity change, negative = inhibition, actives largely listed as inhibitors | AID 485364 | 3% of 360,000 active | purified TGR, DTNB reduction, TNB absorbance 405 nm; further: on the % scale 0 is the no-effect control and ±100 the full control effect; nearly all actives have a fitted effect of over 60% in size
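TGR 20 nM + NADPH 100 uM (dispensed conc.), cpd preinc 15 min RT; start with NADPH (500 uM addition) then DTNB (15 mM addition). Kinetic TNB absorbance, 405 nm filter. Four-parameter Hill fit across titration.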
RE007 growth inh = less growth of the S. pombe RE007 Vpr strain; S. pombe RE007 Vpr strain, BacTiter-Glo ATP luminescence, 24 h; Potency, µM (titrated, usually from 92.2 µM), for inactives: at the highest dose activity change, negative = less growth, usual class: inhibitors; 0.21% of 360,000 active; AID 651644; active means well fitted falling curve with a large enough effect; inconclusive means small, poorly fitted or top-dose-only effect; inactive means no such curve, though single readings can be large or run the other way; further: on the % scale 0 is the no-effect control and ±100 the full control effect; nearly all actives have a fitted effect of over 50% in size
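Fission yeast strain RE007, carrying one chromosomally integrated HIV-1 vpr copy, was seeded at OD 0.01 in PMG+AL medium with 23 nL pinned compound. After 24 h at 30 °C and 99% humidity, viability was read by BacTiter-Glo luminescence.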
The depositor's hits bear a star; ? = inconclusive; . = not tested or not shown; [ ] = another dose, or the depositor's remark. Unless noted, the call rests on the fitted dose curve; in most records, active means well fitted curve in the direction sought with a large enough effect; inconclusive means small, poorly fitted or top-dose-only effect, or another doubt; inactive means no such curve, though single readings can be large; an effect the other way counts as inactive or inconclusive. Potency means the concentration at half of the fitted maximal effect.

SMILES	NS1 function inh	Tb PYK inh	Giardia FBPA inh	LmPK inhibitor	Sm TGR inh	RE007 growth inh
Cc1cccc(C(=O)N=c2c(C#N)cc3c(=O)n4cccc(C)c4nc3n2Cc2ccco2)c1	16.1%	-3.1%	-22.1%	7.4%	44.7µM*	8.1%
COc1ccc(-c2nc3sc(CCNS(=O)(=O)c4c(C)cc(C)cc4C)c(C)n3n2)cc1	.	5.7%	.	.	1.2%	.
CC(C)OC(=O)Nc1ccc2nc(-c3cscn3)[nH]c2c1	.	-12.9%	.	.	.	.
O=C(NN1C(=O)/C(=C/C=C/c2ccco2)SC1=S)c1ccccc1O	-6.5%	-10.1%	-11.3%	2.7%	2.82µM*	?
CC(C)C1Nc2ccc(S(N)(=O)=O)cc2C2C=CCC21 (stereo not drawn)	?	-28.6%	-19.5%	-9.1%	12.6µM*	9.5%
O=c1c(-c2ccco2)[n+]([O-])c2ccccc2n1OCc1ccccc1F	-3.3%	4.2%	-0.1%	-6.9%	?	-11.8%
Cc1ccc2c(=O)cc(C(=O)Nc3sc4c(c3C(=O)NCc3ccco3)CCC4)oc2c1	.	-4.7%	.	.	-1.0%	.
CCCc1ccc(-c2ccc(F)c(N)c2)nc1	-22.2%	-1.8%	-1.6%	15.8µM*	-5.3%	-17.8%
CCC(=O)N(C1=C(NC)C(=O)c2ccccc2C1=O)C(C)C	.	-12.8%	-8.3%	-1.7%	-2.9%	-7.0%
CN(CC(=O)NCc1ccco1)S(=O)(=O)c1ccc2c(c1)n(C)c(=O)c(=O)n2C	3.9%	-6.7%	-0.5%	0.2%	39.8µM*	5.1%
Cc1cc(OCC(=O)N[C@@H](Cc2ccccc2)C(=O)O)c2c3c(c(=O)oc2c1)CCC3	?	0.1%	15.0%	-17.0%	7.7%	-19.4%
CCN1C(=O)/C(=C/c2ccc3c(c2)CCN3CCCCl)C(=O)NC1=S	-17.8%	?	-16.9%	-22.3%	8.91µM*	?
CC(C)c1ccc(S(=O)(=O)NCc2nc3cccnc3n2Cc2ccc(F)cc2)cc1	.	-8.0%	.	.	8.2%	.
CCN(CC)CCNC(=O)C1CCN(c2cc(C)nc3c(-c4ccc(Cl)cc4)c(C)nn23)CC1	.	6.6%	.	.	-10.3%	.
OCCN1CCN(Cc2cc(Cl)c3cccnc3c2O)CC1	-50.0%	-6.8%	?	2.6%	44.7µM*	-4.4%
CC(=O)NC(CCS(C)(=O)=O)C(=O)Nc1cccc(C(C)=O)c1 (stereo not drawn)	-0.2%	-4.3%	-1.4%	-0.7%	44.7µM*	7.2%
Cn1cccc1C(=O)C(=O)Nc1ccccc1	-9.7%	?	1.2%	15.8µM*	7.5%	?
Cc1cc(C)c2c(=O)cc(C(=O)Nc3ccc(S(=O)(=O)Nc4nc(C)cc(C)n4)cc3)oc2c1	.	0.1%	.	.	22.2%	.
COc1ccc(OC)c(-n2c(-c3cccc(O)c3)n[nH]c2=S)c1	-8.4%	14.1µM*	-10.8%	2µM*	1.0%	0.7%
COc1ccc(N/C=C(\C=C\C#N)S(=O)(=O)c2ccccc2)cc1	3.5%	-0.4%	3.9%	5.0%	6.31µM*	0.8%
O=C(CCS(=O)(=O)c1ccc(Br)cc1)Nc1ccccn1	-3.2%	-3.2%	-2.1%	-2.2%	3.16µM*	-2.6%
C=CCn1c(O)c(C(C)=NCCN2CCCCC2)c(=O)[nH]c1=O	-4.1%	0.3%	-3.1%	10.2%	14.1µM*	12.6%
O=C(C1=C(O)C(=O)N(CCN2CCOCC2)C1c1cccnc1)c1cc2ccccc2o1 (stereo not drawn)	10.1%	-1.9%	-1.0%	-0.8%	?	-9.6%
